{"source": "PubChem BioAssay", "data": [{"assay": "small-molecule microarray binders of probe aWnt5a, primary screen, biochemical, biotinylated probe, 635/667 nm fluorescence (AID 1113);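 also: score merges 667 nm fluorescence intensity with signal-to-noise per printed feature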", "conditions": "higher = more signal", "values": [{"smiles": "[N-]=[N+]=Nc1ccccc1C[C@]1(C(=O)O)N=C(c2ccc(OCCCO)cc2)O[C@H]1c1ccccc1", "composite z-score": 0.2}, {"smiles": "CN1C(=O)[C@@]2(Cc3ccccc3)N=C(c3ccc(OCCCO)cc3)O[C@H]2c2ccccc21", "composite z-score": -0.0495}, {"smiles": "NC(=O)[C@@H]1[C@H]2C(=O)O[C@H](c3ccccc3)[C@H](c3ccccc3)N2[C@H](c2ccc(OCCO)cc2)[C@@]12C(=O)Nc1ccc(C#CCCO)cc12", "composite z-score": 0.0973}, {"smiles": "Cc1ccc(S[C@]2(C(=O)NC(C)C)CC(=O)N(Cc3ccccc3Cl)[C@@H]2c2ccc(CO)cc2)cc1", "composite z-score": -0.154}, {"smiles": "CC(C)=CCCC(C)=CC(O)C1C=CC2C(=O)N(c3ccccc3)C(=O)C2N1Nc1ccccc1F", "note": "(stereo not drawn)", "composite z-score": -0.171}, {"smiles": "COc1cc2c(cc1OC)CN(C(=O)[C@@H]1[C@H]3C(=O)O[C@H](c4ccccc4)[C@H](c4ccccc4)N3[C@H](c3ccc(O)cc3)[C@@]13C(=O)Nc1ccc(C#CCCO)cc13)CC2", "composite z-score": -0.0538}, {"smiles": "COc1cc(NN2C(C(O)C3CCCCC3)C=CC3C(=O)N(C)C(=O)C32)cc(OC)c1OC", "note": "(stereo not drawn)", "composite z-score": 0.265}, {"smiles": "CC(C)C(CO)N1C(=O)[C@@H]2[C@H]3C(=O)OCC=C[C@H]3OC23C=CCN(C(C)(C)C)C(=O)[C@@H]13", "note": "(stereo partly drawn)", "composite z-score": -0.204}, {"smiles": "COC(=O)[C@@]1(Cc2ccc(OC)cc2)[C@H]2c3cc(C(=O)N4CCCC4)n(Cc4ccc(S(C)(=O)=O)cc4)c3C[C@H]2CN1C(=O)c1ccccc1", "composite z-score": 0.108}, {"smiles": "CCCNC(=O)[C@@]1(Sc2ccc(C)cc2)CC(=O)N(C2CCCCC2)[C@@H]1c1ccc(CO)cc1I", "composite z-score": -0.0242}, {"smiles": "CO[C@H]1O[C@H](CO)[C@@H](OC(=O)Nc2ccc(C#N)cc2)[C@@H]2OC(=O)[C@H](Cc3cccc(Br)c3)C/C=C/C[C@@H](Cc3cccc(Br)c3)C(=O)O[C@@H]12", "composite z-score": -0.104}, {"smiles": "COCCOC(=O)N1C(=O)[C@@]2(c3cc(C#CC4(O)CCCCCC4)ccc31)[C@H](C(=O)N1CCN(c3ncccn3)CC1)[C@H]1C(=O)O[C@H](c3ccccc3)[C@H](c3ccccc3)N1[C@@H]2c1ccccc1OCCO", "composite z-score": -0.184}, {"smiles": "CCCC=C(CCC)[C@@H](NC(=O)CCc1ccccc1)c1ccc(C(F)(F)F)cc1", "composite z-score": 0.451}, {"smiles": "CC(C)[C@H]1NC(=O)[C@@]23C(=O)N[C@@H](Cc4ccccc4)C2[C@H](C)[C@@]2(C)O[C@H]2C3/C=C/CCC/C=C/CNC(=O)[C@H](Cc2ccccc2)NC1=O", "note": "(stereo partly drawn)", "composite z-score": -0.148}, {"smiles": "CCCCNC(=O)c1ccc(C#C[Si](C(C)C)(C(C)C)C(C)C)c(OC(C)=O)c1", "composite z-score": -0.0977}, {"smiles": "C=C(/C(=C/C[C@H](OC(=O)c1ccncc1)c1ccccc1OCCO)c1cnc2ccccc2c1)C(C)C", "composite z-score": 0.0374}, {"smiles": "COc1cc(NN2C(C(O)c3cc(OC)c(OC)c(OC)c3)C=CC3C(=O)N(c4ccccc4)C(=O)C32)cc(OC)c1OC", "note": "(stereo not drawn)", "composite z-score": 0.145}, {"smiles": "COC(=O)[C@@]1(Cc2ccccc2)[C@H]2c3cc(C(=O)N4CCCC4)n(CCSCCO)c3C[C@H]2CN1C(=O)c1ccccc1", "composite z-score": 0.145}, {"smiles": "COCCOC(=O)N1C(=O)[C@@]2(c3cc(C#Cc4ccc(OC)cc4)ccc31)[C@H](c1ccc(OCCO)cc1)N1[C@H](c3ccccc3)[C@H](c3ccccc3)OC(=O)[C@H]1[C@@H]2C(=O)Nc1nc2ccccc2s1", "composite z-score": 0.0017}, {"smiles": "COCCOC(=O)N1C(=O)[C@@]2(c3cc(C#CCC(C(=O)OC)C(=O)OC)ccc31)[C@H](c1ccc(O)cc1)N1[C@H](c3ccccc3)[C@H](c3ccccc3)OC(=O)[C@H]1[C@@H]2C(=O)NC[C@H](O)c1ccccc1", "composite z-score": -0.0172}, {"smiles": "CCCCCCCCCCC(O)C1C=CC2C(=O)N(c3ccccc3)C(=O)C2N1Nc1ccccc1F", "note": "(stereo not drawn)", "composite z-score": -0.0715}, {"smiles": "COc1ccc(C(O)C2C=CC3C(=O)N(c4ccccc4)C(=O)C3N2Nc2ccc(C(C)C)cc2)c2ccccc12", "note": "(stereo not drawn)", "composite z-score": 0.0068}, {"smiles": "O=C1C2C=CC(C(O)c3cc(C(F)(F)F)cc(C(F)(F)F)c3)N(Nc3ccccc3F)C2C(=O)N1c1ccccc1", "note": "(stereo not drawn)", "composite z-score": -0.043}, {"smiles": "C=C(CCCC)C(=O)CC[C@@H](OC(=O)c1cccnc1)c1ccc(OCCO)cc1", "composite z-score": -0.0161}, {"smiles": "C=C(/C(=C/C[C@@H](OC(=O)c1ccncc1)c1cccc(OCCO)c1)c1cnc2ccccc2c1)C(C)C", "composite z-score": 0.0215}, {"smiles": "CC(C)CNC(=O)[C@@]1(c2ccc([N+](=O)[O-])cc2)CC(=O)N(C2CCCCC2)[C@@H]1c1ccc(CO)cc1", "composite z-score": -0.0539}, {"smiles": "C[C@]1(C(=O)O)c2ccccc2C(=O)N(Cc2ccc(OC(F)(F)F)cc2)[C@H]1c1ccc(CO)cc1", "composite z-score": -0.129}, {"smiles": "C=C(COC)C(=O)CC[C@H](OC(=O)c1cccnc1)c1ccc(CO)o1", "composite z-score": -0.167}]}]}
